High-throughput results from PubChem.
Many of the other results were omitted from the sample, so hits are more common in it than they were.
AMPAR-TARP mod = modulators of GluA2-stargazin AMPA receptor complexes, primary screen, cell-based, membrane potential dye. HEK293 GluA2+stargazin, membrane potential dye (FDSS), glutamate EC50; hits were called plate by plate, in both directions. Voltage-dependent calcium channel gamma-2 subunit (Mus musculus) + Glutamate receptor 2 …. 40,000 compounds, 3.5% hits. calls only at 30 µM;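 active = any of four per-well response measures lying three or more SD from its plate-wide compound average, in either direction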
GIRK2 activator = activators of NPY4-receptor-primed GIRK2 channels, summary, cell-based, HEK293, thallium flux; G protein-activated inward rectifier potassium channel 2 (Homo sapiens), P48051; HEK293 GIRK2/NPY4 cells, thallium flux fluorescence; activation (% efficacy), % for hits at 37.5 µM; 34,000 tested, under 10 active;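 active = primary screen hit, no activity in plain HEK293 cells, and in GIRK2-only cells above 5% efficacy rising with concentration; inactive = the rest, including fluorescent compounds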;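 also: efficacy is normalized control-subtracted fluorescence 15 s after thallium addition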
Target sequence (P48051 whole entry, looked up): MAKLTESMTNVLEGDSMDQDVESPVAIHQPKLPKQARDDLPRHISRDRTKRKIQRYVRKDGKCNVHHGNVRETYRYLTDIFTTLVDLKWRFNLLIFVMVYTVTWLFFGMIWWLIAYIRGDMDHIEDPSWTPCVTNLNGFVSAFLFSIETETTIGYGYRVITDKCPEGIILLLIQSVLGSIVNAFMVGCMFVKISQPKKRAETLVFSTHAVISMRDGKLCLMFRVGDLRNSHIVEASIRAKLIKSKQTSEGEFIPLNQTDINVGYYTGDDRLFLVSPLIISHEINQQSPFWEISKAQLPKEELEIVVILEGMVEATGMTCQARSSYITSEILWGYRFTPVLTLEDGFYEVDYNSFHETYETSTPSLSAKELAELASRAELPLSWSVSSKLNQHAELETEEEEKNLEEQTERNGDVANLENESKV
* = called active by the depositor; i = inactive; nt = no result shown; + = active, no number.

SMILES	AMPAR-TARP mod	GIRK2 activator
Cc1cc(N2CCN(c3ccccc3Cl)CC2)nc(-n2cc([N+](=O)[O-])cn2)n1	i	i
Cc1ccc(CNC(=O)c2cc3c(=O)n4ccccc4nc3n(Cc3ccco3)c2=N)cc1	i	i
Cc1c(C)n2c3c(=O)n(Cc4cccc(Cl)c4)c(=O)n(C)c3nc2n1CCN(C)C	+	i
CN1CCN(c2nc(N3CCOCC3)c3ccccc3n2)CC1	+	nt
COCCn1c(=O)c2c(nc3n2CC(C)CN3c2ccc(Br)cc2)n(C)c1=O (stereo not drawn)	+	nt
O=C(CCCS(=O)(=O)c1ccc(F)cc1)Nc1ccccc1-c1nc2ccccc2[nH]1	i	nt
CCC(C)NC(=O)Cn1cnc2c(sc3nc(C)cc(C)c32)c1=O (stereo not drawn)	+	i
CCCNC(=O)Cc1csc(NC(=O)OC)n1	nt	i
Cc1cc(-c2nnc(NC(=O)c3ccc(Cl)s3)o2)nn1C	i	i
N#C/C(=C\c1ccc(O)cc1)c1nc2ccccc2s1	i	nt
CCN1CC(c2nc3ccccc3n2Cc2ccccc2)CC1=O (stereo not drawn)	i	nt
CCn1c(SCc2nc(-c3ccc(OC)cc3OC)no2)nc2ccccc2c1=O	i	nt
C=CCNC(=O)Cn1cc(OC)c(=O)cc1CSc1ncccn1	i	i
COc1cc(C2NC(=O)NC(O)(C(F)(F)F)C2C(C)=O)ccc1OCc1ccc(Cl)cc1 (stereo not drawn)	i	nt
O=C(CN1C(=O)c2ccccc2S1(=O)=O)Nc1nc2ccc([N+](=O)[O-])cc2s1	i	i
COc1ccc(CCS(=O)(=O)NCC2(O)CCCC2)cc1	i	i
CCNC(=O)Cc1cc(-c2ccc(OC)c(OC)c2)on1	i	i
COc1ccc(S(=O)(=O)CC(=O)Nc2ccccc2Oc2ccccc2)cc1	+	i
COC(=O)c1sccc1S(=O)(=O)N(CC(=O)Nc1ccc(OC)cc1)c1ccc(Cl)cc1	+	i
COC(=O)CSc1ccnc2c1c(=O)n(C)c(=O)n2C	+	i
O=S(=O)(c1cc(F)ccc1F)N1CCC(Cn2ccnc2-c2ccccc2)CC1	+	i
Cc1noc(C2CN(S(=O)(=O)c3cccc(Cl)c3C)C2)n1	+	i
COCCn1nc(-c2ccc(Cl)cc2)ccc1=O	i	i
CC(=O)c1cccc(NS(=O)(=O)c2ccc(Oc3ccccc3)cc2)c1	i	i
Cc1cc(C)cc(OCCNC(=O)c2cccs2)c1	i	i
SMILES	AMPAR-TARP mod	GIRK2 activator
Cn1nc(-c2ccccc2)cc1C(=O)Nc1cccc(-c2cnc3n2CCC3)c1	+	i
Cc1ccc(-c2ccc(=O)n(CCCNC(=O)Nc3ccc(F)c(Cl)c3)n2)cc1	i	i
Cn1c(=O)[nH]c(=O)c2c1nc(N1CCN(CC(N)=O)CC1)n2CCCc1ccccc1	+	nt
O=C(Nc1c2c(nn1-c1cccc(Cl)c1)CS(=O)C2)C1CCCCC1 (stereo not drawn)	+	i
COc1cc(OC)cc(C(=O)NCC2(c3ccccc3)CCOCC2)c1	i	i
COc1cc(/C=C/c2ccc3cccc(O)c3n2)cc(Br)c1O	+	nt
Nc1c(C(=O)NCc2ccco2)cnc2nc3ccccc3n12	i	i
Cc1cccc(Cn2c(C3CC(=O)N(Cc4ccc(F)cc4)C3)nc3ccccc32)c1 (stereo not drawn)	i	nt
CCOc1ccc(-n2nnnc2CN2CCN(C(=O)c3c(C)noc3C)CC2)cc1	i	i
CS(=O)(=O)N1CCC(CNC(=O)C2CCCCC2)CC1	+	i
Cc1noc(C)c1S(=O)(=O)NCC1CCN(C(=O)/C=C/c2ccco2)CC1	i	i
CS(=O)(=O)N1CCC(C(=O)NCCn2nc(-c3ccc(Cl)cc3)ccc2=O)CC1	nt	i
CCOC(=O)N1CCN(C(=O)c2ccc(OCc3nc(C)cs3)cc2)CC1	i	i
CCCCOCC(O)CN1CCN(C)CC1 (stereo not drawn)	i	i
CCN1CC(c2nc3ccccc3n2Cc2ccc(C)cc2)CC1=O (stereo not drawn)	i	nt
O=C(Nc1nnc(-c2ccc(Br)s2)o1)c1cc(Cl)ccc1Cl	+	i
COc1cc(COCC2CCN(C(=O)Cc3cccc(C)c3)CC2)cc(OC)c1	i	i
COc1cc(C(=O)NCCn2ncc3c(N4CCCCCC4)ncnc32)cc(OC)c1OC	i	i
Cc1cc([N+](=O)[O-])ccc1NC(=O)c1ccc(=O)n(Cc2cccc([N+](=O)[O-])c2)c1	+	i
Cc1nc2ccc(NC(=O)c3ccc(S(=O)(=O)C(C)C)cc3)cc2s1	+	nt
CCOc1ccc(CC(=O)NCC(c2ccco2)N(C)C)cc1 (stereo not drawn)	i	i
O=C(CCCn1c(=S)[nH]c2ccc(Br)cc2c1=O)NCc1ccccc1	i	i
Cc1ccc(Cn2cc(C(=O)Nc3c(C)cccc3C)ccc2=O)cc1	i	i
COCCn1c(C(=O)Nc2ccc(F)c(Cl)c2)cc2c(=O)n(C)c(=O)n(C)c21	+	i
COC(=O)C1=C(C)N(C)C(=O)NC1c1ccc(OCc2ccccc2)cc1 (stereo not drawn)	i	nt
SMILES	AMPAR-TARP mod	GIRK2 activator
COc1ccc(Cl)cc1S(=O)(=O)Nc1cc(Cl)ccc1O	i	i
O=C(Cc1cc(-c2ccc3c(c2)OCCO3)on1)NCc1cccs1	+	i
Cc1nn(C(C)(C)C)c(OC(=O)c2cccc(F)c2)c1S(=O)(=O)c1ccccc1	i	nt
CCCNC(=O)CSc1ccnc2c1c(=O)n(C)c(=O)n2C	i	i
Cn1cccc1C(CNC(=O)c1ccc(F)cc1)N1CCOCC1 (stereo not drawn)	+	i
CCOC(=O)N1CCN(/C=C(\C#N)S(=O)(=O)c2ccccc2)CC1	i	i
O=C(NCCc1ccccc1)N1CCC(c2nnc(C3CC3)o2)CC1	i	nt
Cc1cccc(-n2nc3c(c2-n2cccc2)CN(C(=O)c2cc(C)oc2C)C3)c1	+	i
COc1ccc(Nc2cc(C)nc(NCCNC(=O)c3nccc(C)n3)n2)cc1	nt	i
O=C(NCC(O)(c1ccco1)C1CC1)Nc1ccccc1C(F)(F)F (stereo not drawn)	i	i
CC1CCCCN1c1ccc(N2CCN(S(=O)(=O)c3ccc([N+](=O)[O-])cc3)CC2)nn1 (stereo not drawn)	i	i
Cc1ccnc(OCC(=O)N(C)C)n1	nt	i
CSc1ccccc1NC(=O)C(=O)NCC1(c2cccs2)CCCC1	nt	i
Cc1cc(C(=O)Nc2ccc3c(c2)OCC(C)(C)C(=O)N3C)c(C)o1	i	i
CSCCC(C)(O)CNC(=O)c1ccc(-c2ccccc2)cc1 (stereo not drawn)	i	i
COc1ccc(CCNC(=O)Cn2ncn3nc4c(c3c2=O)CCCC4)cc1OC	nt	i
CC(c1ccccc1)n1c(N2CCCCCC2)nc2c1c(=O)n(C)c(=O)n2C (stereo not drawn)	+	i
Cc1ccc(NC(=O)c2ccc(=O)n(Cc3cccc([N+](=O)[O-])c3)c2)cc1C	i	i
